Test [1] is described as follows: ATG_CRE_CIS: Attagene CIS-FACTORIAL HepG2 Assay for human cAMP Responsive Element (CRE) binding protein 3 (AID 2282926). To be noted: HepG2 CRE cis-reporter, Attagene multiplexed mRNA; actives raise or lower the signal. In short, it runs like this:
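Liver-derived HepG2, transfected with a CRE-containing reporter panel, exposed 24 h; transcript levels sized and quantified by capillary electrophoresis of labelled amplicons; signal changes either way referenced to vehicle.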

Test [2] deals with CCAAT/enhancer-binding protein beta (Homo sapiens) (UniProt P17676). The test can be described thus: ATG_C_EBP_CIS: Attagene CIS-FACTORIAL HepG2 Assay for human CCAAT/Enhancer Binding Protein (C/EBP) beta (AID 2282927). To be noted: HepG2 Attagene cis-factorial transcription factor reporter; actives raise or lower the signal. In short, it runs like this: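 Transiently transfected HepG2 (MRTU library, endogenous TF-driven promoters); 24 h dosing; total RNA → oligo(dT) RT → PCR → 6-FAM primer extension → HpaI digest → CE; fit bidirectionally vs DMSO.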

Test [3] in a line: ATG_CMV_CIS: Attagene CIS-FACTORIAL HepG2 Assay for human CMV (Internal Marker) (AID 2282928).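 Note: endpoint acts as a background internal control marker rather than a target.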 Particulars: HepG2 CMV promoter reporter, transcription factor profiling; actives raise or lower the signal. The gist of the method: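 Reporter transcripts from transfected HepG2 cells are isolated after 24 h of chemical dosing, reverse-transcribed and amplified. Fragments labeled with 6-FAM are cut with HpaI and quantified by capillary electrophoresis; DMSO defines baseline.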

Test [4] is described as follows: ATG_DR4_LXR_CIS: Attagene CIS-FACTORIAL HepG2 Assay for human Liver X Receptor (LXR), DR4 submotif (AID 2282929). Particulars: HepG2 Attagene DR4 cis-reporter, mRNA transcription; actives raise or lower the signal. The gist of the method:
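Readout: reporter transcript fluorescence after RT-PCR and capillary electrophoresis, fitted bidirectionally against DMSO controls. Human HepG2 liver cells carried transiently transfected multiplexed reporter constructs; endogenous transcription factor activity measured 24 h post-dosing.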

The target in test [5] is Aryl hydrocarbon receptor (Homo sapiens) (UniProt P35869). As to the kind of experiment: ATG_Ahr_CIS: Attagene CIS-FACTORIAL HepG2 Assay for human Aryl Hydrocarbon Receptor (Ahr) (AID 2282930). To be noted: HepG2 AhR cis-factorial reporter transcription; actives raise or lower the signal. In short, it runs like this: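 Read-out: reporter mRNA quantified by RT-PCR with fluorescent primer extension and capillary electrophoresis. Human HepG2 liver cells carried transfected cis-promoter reporter units and were exposed to chemical for 24 h; gain or loss fitted relative to DMSO.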

Test [6] in a line: ATG_AP_1_CIS: Attagene CIS-FACTORIAL HepG2 Assay for human Activator Protein 1 (AP-1) (AID 2282931). To be noted: HepG2 Attagene cis-factorial AP-1 reporter mRNA; actives raise or lower the signal. In short, it runs like this:
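Reporter transcripts were measured 24 h after dosing by RT-PCR and capillary electrophoresis of fluorescent fragments. Cells: HepG2 carrying transfected cis-regulated reporter constructs reading endogenous factor activity. Gain or loss fitted against DMSO.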

The nature of test [7]: ATG_AP_2_CIS: Attagene CIS-FACTORIAL HepG2 Assay for human Activator Protein 2 (AP-2) (AID 2282932). To be noted: HepG2 AP-2 cis-reporter, Attagene transcription factor profiling; actives raise or lower the signal. The gist of the method: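 Liver-derived HepG2 line, cis-reporter system measuring endogenous factors; 24 h dosing; reporter mRNA detected by fluorescent RT-PCR and capillary electrophoresis.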

A short description of test [8]: ATG_BRE_CIS: Attagene CIS-FACTORIAL HepG2 Assay for human Bone Morphogenetic Protein (BMP) Response Element (BRE) (AID 2282933). Particulars: HepG2 BMP response element reporter, Attagene transcription factor profiling; actives raise or lower the signal. In short, it runs like this:
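Fluorescence-labelled reporter cDNA fragments, separated by capillary electrophoresis, gave the signal for this component of a 52-readout multiplex. HepG2 cells were transfected, exposed to chemicals for 24 h, and compared with DMSO using bidirectional fitting.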

The target in test [9] is Retinoic acid receptor alpha (Homo sapiens) (UniProt P10276). As to the kind of experiment: ATG_DR5_RAR_CIS: Attagene CIS-FACTORIAL HepG2 Assay for human Retinoic Acid Receptor Alpha (RARE), DR5 submotif (AID 2282934). Particulars: HepG2 Attagene cis-factorial RARE DR5 reporter, mRNA; actives raise or lower the signal. In short, it runs like this: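 Read-out: DR5-driven reporter transcript measured by RT-PCR, 6-FAM primer extension, HpaI digest and capillary electrophoresis. Human HepG2 liver cells carry transiently transfected cis-element reporter constructs; dosing lasts 24 h. Gain or loss of signal fitted against DMSO baseline.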

Test [10] concerns the target Transcription factor E2F1 (Homo sapiens) (UniProt Q01094). As to the kind of experiment: ATG_E2F_CIS: Attagene CIS-FACTORIAL HepG2 Assay for human E2F Transcription Factor 1 (AID 2282935). Particulars: HepG2 Attagene cis-reporter, E2F reporter RNA transcripts; actives raise or lower the signal. The gist of the method: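 Liver-derived HepG2 cells expressing transfected promoter-driven reporter units received test chemical for 24 hours. Signal gains or losses were fitted bidirectionally against DMSO.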

The nature of test [11]: ATG_M_61_CIS: Attagene CIS-FACTORIAL HepG2 Assay for M61 Transcription Factor (Internal Marker) (AID 2282937). Particulars: HepG2 Attagene CIS-FACTORIAL M61 internal marker reporter; actives raise or lower the signal. The gist of the method:
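Readout: fluorescent reporter mRNA fragments resolved by capillary electrophoresis after RT-PCR. Transiently transfected human HepG2 cells carried MRTU constructs reporting endogenous TF activity; 24 h chemical exposure; gain or loss of signal fitted relative to DMSO.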

The nature of test [12]: ATG_EGR_CIS: Attagene CIS-FACTORIAL HepG2 Assay for human Early Growth Response 1 (EGR1) (AID 2282938). To be noted: HepG2 Attagene CIS-FACTORIAL EGR reporter mRNA; actives raise or lower the signal. The gist of the method:
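Read-out: fluorescent reporter-mRNA fragments resolved by capillary electrophoresis after RT-PCR, 24 h post-dose in transiently transfected HepG2. Endogenous transcription-factor activity reported via cis-element-regulated reporter units; gain or loss fitted relative to DMSO.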

The nature of test [13]: ATG_M_19_CIS: Attagene CIS-FACTORIAL HepG2 Assay for M19 Transcription Factor (Internal Marker) (AID 2282939). To be noted: HepG2 Attagene CIS-FACTORIAL M19 internal marker reporter; actives raise or lower the signal. The gist of the method:
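HepG2, MRTU transient transfection, 24 h dosing. Total RNA → RT-PCR → 6-FAM primer extension → HpaI digest → CE fluorescence. Bidirectional curve fit, DMSO negative control.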

Test [14] is described as follows: ATG_Ets_CIS: Attagene CIS-FACTORIAL HepG2 Assay for human Erythroblast Transformation Specific (ETS) (AID 2282941). Particulars: HepG2 ETS cis-reporter transcription, actives raise or lower the signal. The gist of the method: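 Bidirectional fit versus DMSO of reporter mRNA signal, detected by RT-PCR and capillary electrophoresis in HepG2 cells transiently transfected with cis-element reporters and dosed 24 h.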

Test [15] addresses Hepatocyte nuclear factor 3-beta (Homo sapiens) (UniProt Q9Y261). As to the kind of experiment: ATG_FoxA2_CIS: Attagene CIS-FACTORIAL HepG2 Assay for human Forkhead box A2 (FOXA2) (AID 2282942). Particulars: HepG2 cis-reporter transcription factor activity, 24 h; actives raise or lower the signal. In short, it runs like this: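 Readout: fluorescent reporter transcripts resolved by capillary electrophoresis after RT-PCR. Transiently transfected HepG2, 24 h compound exposure, endogenous TF activity at cis promoter elements. Gain or loss of signal fitted relative to DMSO.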

Test [16] in a line: ATG_FoxO_CIS: Attagene CIS-FACTORIAL HepG2 Assay for human Forkhead box O (FoxO) (AID 2282943). Particulars: HepG2 Attagene cis-reporter, FoxO element, mRNA; actives raise or lower the signal. The gist of the method:
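Read-out: fluorescence of 6-FAM-labelled reporter cDNA fragments resolved by capillary electrophoresis. Transiently transfected HepG2 cells were dosed for 24 h; activity fitted in both directions relative to DMSO controls.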

Test [17] in a line: ATG_GATA_CIS: Attagene CIS-FACTORIAL HepG2 Assay for human GATA Binding Protein (AID 2282944). To be noted: HepG2 GATA cis-element reporter, Attagene multiplex mRNA; actives raise or lower the signal. The gist of the method: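 Cells: HepG2, transiently transfected with cis-regulated reporter transcription units. Exposure: 24 h. Detection: RT-PCR plus capillary electrophoresis of FAM-labeled fragments. Analysis: bidirectional, DMSO as baseline.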

Test [18] is described as follows: ATG_GLI_CIS: Attagene CIS-FACTORIAL HepG2 Assay for human Zinc Finger Protein GLI1 (AID 2282945). Particulars: HepG2, Attagene cis-factorial reporter mRNA, GLI element; actives raise or lower the signal. The gist of the method: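 Transiently transfected HepG2 cells report endogenous transcription factor activity via cis-element-driven reporter units. After 24 h compound exposure, reporter mRNA was measured by RT-PCR with capillary electrophoresis; bidirectional fitting against DMSO baseline.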

Test [19] concerns the target Bile acid receptor (Homo sapiens) (UniProt Q96RI1). The test can be described thus: ATG_IR1_CIS: Attagene CIS-FACTORIAL HepG2 Assay for human Nuclear Receptor Subfamily 1 Group H Member 4 (NR1H4), IR1 submotif (AID 2282946). To be noted: IR1 reporter transcription, actives raise or lower the signal. In short, it runs like this: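 Fluorescence of capillary-separated, HpaI-digested RT-PCR reporter products gave IR1-element mRNA induction in HepG2 cells 24 h after dosing. Endogenous transcription factors drove the cis-regulated reporters; activity was fitted bidirectionally against DMSO.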

A short description of test [20]: ATG_E_Box_CIS: Attagene CIS-FACTORIAL HepG2 Assay for human Enhancer Box (E-box) (AID 2282936). Particulars: HepG2 E-box cis-reporter transcription, actives raise or lower the signal. The gist of the method: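 In this cell-based setup, HepG2 cells bearing transfected promoter-driven reporter units were exposed to chemicals for 24 h; reporter transcripts were amplified, 6-FAM-labelled, cut with HpaI and sized by capillary electrophoresis.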

Activity calls are given as the source filed them. Rule for the calls: active = hit-call score of the fitted dose curve at least 0.9, where 1 is the maximum; inactive = score below 0.9.

Transcription factor E2F1 (Homo sapiens), sequence (Q01094 whole entry, looked up): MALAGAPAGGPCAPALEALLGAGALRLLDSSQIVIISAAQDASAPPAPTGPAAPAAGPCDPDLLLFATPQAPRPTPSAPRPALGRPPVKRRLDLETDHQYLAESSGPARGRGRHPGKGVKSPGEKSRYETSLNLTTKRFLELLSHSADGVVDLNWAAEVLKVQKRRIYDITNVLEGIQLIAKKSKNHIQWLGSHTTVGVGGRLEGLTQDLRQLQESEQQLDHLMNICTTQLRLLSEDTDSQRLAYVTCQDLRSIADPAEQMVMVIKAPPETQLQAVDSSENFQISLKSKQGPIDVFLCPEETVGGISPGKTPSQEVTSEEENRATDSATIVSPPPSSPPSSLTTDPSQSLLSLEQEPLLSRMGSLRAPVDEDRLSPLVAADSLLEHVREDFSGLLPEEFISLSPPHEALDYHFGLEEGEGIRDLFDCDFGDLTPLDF
Bile acid receptor (Homo sapiens), sequence (Q96RI1 whole entry, looked up): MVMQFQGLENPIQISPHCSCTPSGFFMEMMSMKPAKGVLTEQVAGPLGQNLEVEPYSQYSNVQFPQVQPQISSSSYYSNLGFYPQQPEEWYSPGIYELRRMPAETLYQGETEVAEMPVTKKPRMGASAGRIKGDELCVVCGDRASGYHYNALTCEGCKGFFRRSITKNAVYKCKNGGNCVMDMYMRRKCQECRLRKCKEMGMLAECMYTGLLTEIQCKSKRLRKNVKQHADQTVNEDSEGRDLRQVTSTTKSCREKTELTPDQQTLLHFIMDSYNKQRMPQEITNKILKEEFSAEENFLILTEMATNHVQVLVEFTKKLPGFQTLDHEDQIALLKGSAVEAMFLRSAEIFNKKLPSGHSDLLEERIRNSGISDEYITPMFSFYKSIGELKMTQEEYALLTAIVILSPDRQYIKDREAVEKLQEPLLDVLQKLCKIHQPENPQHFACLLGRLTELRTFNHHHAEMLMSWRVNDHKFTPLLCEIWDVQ
Aryl hydrocarbon receptor (Homo sapiens), sequence (P35869 whole entry, looked up): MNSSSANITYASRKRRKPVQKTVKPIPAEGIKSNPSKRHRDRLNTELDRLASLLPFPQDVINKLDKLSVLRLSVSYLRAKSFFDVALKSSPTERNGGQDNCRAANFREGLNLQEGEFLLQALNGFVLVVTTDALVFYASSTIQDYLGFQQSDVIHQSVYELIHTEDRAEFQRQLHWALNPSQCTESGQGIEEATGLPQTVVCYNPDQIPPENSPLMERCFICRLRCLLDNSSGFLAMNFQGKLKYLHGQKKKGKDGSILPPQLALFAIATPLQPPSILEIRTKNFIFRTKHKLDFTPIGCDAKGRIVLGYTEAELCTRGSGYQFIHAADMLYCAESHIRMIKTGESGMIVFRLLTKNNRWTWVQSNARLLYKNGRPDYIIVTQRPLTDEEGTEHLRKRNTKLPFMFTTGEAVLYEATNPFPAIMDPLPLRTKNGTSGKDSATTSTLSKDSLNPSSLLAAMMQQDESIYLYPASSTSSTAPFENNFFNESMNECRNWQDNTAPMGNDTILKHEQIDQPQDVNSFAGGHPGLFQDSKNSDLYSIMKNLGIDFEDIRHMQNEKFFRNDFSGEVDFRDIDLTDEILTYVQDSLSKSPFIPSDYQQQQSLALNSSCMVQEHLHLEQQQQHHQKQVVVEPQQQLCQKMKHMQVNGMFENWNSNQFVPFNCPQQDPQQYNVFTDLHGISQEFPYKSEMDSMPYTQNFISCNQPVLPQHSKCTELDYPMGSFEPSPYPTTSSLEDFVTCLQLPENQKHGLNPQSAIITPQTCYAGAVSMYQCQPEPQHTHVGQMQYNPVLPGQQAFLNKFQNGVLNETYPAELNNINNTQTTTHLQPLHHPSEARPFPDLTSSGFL
CCAAT/enhancer-binding protein beta (Homo sapiens), sequence (P17676 whole entry, looked up): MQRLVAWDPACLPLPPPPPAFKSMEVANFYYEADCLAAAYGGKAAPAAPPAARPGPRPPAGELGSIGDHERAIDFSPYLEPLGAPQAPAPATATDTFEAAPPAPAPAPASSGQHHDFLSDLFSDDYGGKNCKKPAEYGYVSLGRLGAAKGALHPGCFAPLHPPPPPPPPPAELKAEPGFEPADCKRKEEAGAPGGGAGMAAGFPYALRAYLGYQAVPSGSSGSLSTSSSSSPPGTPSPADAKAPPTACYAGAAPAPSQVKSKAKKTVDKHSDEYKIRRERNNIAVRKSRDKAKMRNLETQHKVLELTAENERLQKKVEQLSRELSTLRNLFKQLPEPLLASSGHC
Hepatocyte nuclear factor 3-beta (Homo sapiens), sequence (Q9Y261 whole entry, looked up): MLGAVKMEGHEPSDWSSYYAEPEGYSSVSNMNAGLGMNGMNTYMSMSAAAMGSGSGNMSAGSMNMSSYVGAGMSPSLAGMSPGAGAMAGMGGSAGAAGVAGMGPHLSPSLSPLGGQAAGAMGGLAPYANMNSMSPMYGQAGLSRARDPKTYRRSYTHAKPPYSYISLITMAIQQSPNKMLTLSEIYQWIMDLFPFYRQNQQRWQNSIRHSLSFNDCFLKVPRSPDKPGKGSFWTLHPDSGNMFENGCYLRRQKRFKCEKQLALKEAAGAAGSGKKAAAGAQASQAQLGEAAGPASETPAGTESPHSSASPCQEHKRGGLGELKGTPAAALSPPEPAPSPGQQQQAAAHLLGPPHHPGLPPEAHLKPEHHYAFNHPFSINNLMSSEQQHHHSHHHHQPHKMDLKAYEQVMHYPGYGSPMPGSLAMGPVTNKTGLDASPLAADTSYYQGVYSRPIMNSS
Retinoic acid receptor alpha (Homo sapiens), sequence (P10276 whole entry, looked up): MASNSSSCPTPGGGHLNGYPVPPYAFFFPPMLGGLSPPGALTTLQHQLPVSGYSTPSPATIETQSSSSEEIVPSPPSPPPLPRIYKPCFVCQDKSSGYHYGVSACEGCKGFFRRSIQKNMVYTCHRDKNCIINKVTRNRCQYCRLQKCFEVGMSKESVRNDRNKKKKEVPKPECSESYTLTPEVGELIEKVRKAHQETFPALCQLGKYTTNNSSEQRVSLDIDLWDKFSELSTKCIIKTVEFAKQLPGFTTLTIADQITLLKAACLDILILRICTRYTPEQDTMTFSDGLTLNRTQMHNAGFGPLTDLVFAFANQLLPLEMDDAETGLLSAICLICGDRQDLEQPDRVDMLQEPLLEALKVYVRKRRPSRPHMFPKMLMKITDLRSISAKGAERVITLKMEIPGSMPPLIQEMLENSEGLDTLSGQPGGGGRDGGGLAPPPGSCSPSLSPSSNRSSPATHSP

As to `COc1cccc(C(=O)NN(C(=O)c2cc(C)cc(C)c2)C(C)(C)C)c1C`, the molecule was called inactive in test [1], in test [2], in [3], in test [5], in test [6] and in test [8]. The molecule was called inactive in [9], in [10], in [11], in test [12], in test [13] and in [14]. For the same molecule, the molecule was classed as inactive in [15], in test [17], in test [18] and in test [19]. Also, the AC50 in test [4] is 50 µM (active); in [7] it was 13.1 µM (active); in [16] it was 12.9 µM (active).

Regarding `CCCCSP(=O)(SCCCC)SCCCC`, the result in [1], in [2], in [5], in test [7], in [9] and in test [11] was inactive. In addition, the outcome in [12], in test [13], in [14], in test [15], in test [16] and in [19] was inactive. Also, the AC50 in test [3] is 39.3 µM (active); in test [4], 72.9 µM (active); in test [6], 70.1 µM (active); in [8] it was 40.1 µM (active); in [10], 58.3 µM (active); in test [18], 79.8 µM (active).

`CCOP(=S)(OCC)Oc1cc(C)nc(C(C)C)n1`: the molecule was called inactive in test [1], in [2], in test [6], in test [7], in [8] and in test [10]. Besides, the result in test [20], in test [11], in [12], in [13], in [14] and in test [15] was inactive. Further, the molecule was called inactive in test [16] and in test [18]. The AC50 is 29.8 µM (active) in test [3], 50 µM (active) in [4] and 16.3 µM (active) in test [5].

As for `CCOP(=O)(OCC)Oc1cc(C)nc(C(C)C)n1`, the outcome in test [1], in test [2], in [3], in test [4], in test [5] and in test [6] was inactive. Further, the molecule was classed as inactive in test [7], in test [8], in test [10], in test [20], in test [11] and in test [12]. The molecule was classed as inactive in [13], in [14], in test [15], in test [16], in test [18] and in test [19].

As usually defined, the AC50 is the concentration giving half of the maximal activity seen.

The record behind these values is PubChem BioAssay (EPA / NIEHS).
